High-throughput results from PubChem.
Rows were chosen to be rich in hits. Some 4.6% of all compounds tested hit in one or more screens of this group.
MARV entry inh – blocks Marburg virus binding to or entry into cells; AID 540276; Potency, µM (highest dose often 37.8 µM), most hits filed as inhibitors; hit rate 1.8% among 300,000; Marburg virus pseudotyped entry inhibition, cell reporter; calls by dose curve; tested in HEK293 cells
HCV inhibitor – blocks hepatitis C virus. Huh7.5.1 HCVcc-Cre infection, luciferase reporter, 44 h. Potency, µM (top dose mostly 41.8 µM), actives largely listed as inhibitors. hit rate 3.4% among 340,000. AID 651820
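Whole-lifecycle infectious HCVcc-Cre system; cells 1,000/well, compound then virus (~0.5 moi) added 4 h after plating, 44 h culture. Luciferase read 15 sec following 15 min substrate incubation, room temp.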
LASV entry inh – inhibitors of Lassa virus binding or cell entry; Potency, µM (top dose mostly 37.9 µM), hits mostly inhibitors; hit rate 1.2% among 300,000; Lassa virus pseudotype entry inhibition, cell reporter; calls by dose curve; tested in HEK293 cells; note: nearly all actives have a fitted effect of over 50% in size
VACV mCherry inh – vaccinia inhibition (mCherry reporter); AID 720579; Vaccinia virus mCherry reporter infection, fluorescence; hit rate 0.63% among 310,000; Potency, µM (highest dose often 36.5 µM), most hits filed as inhibitors; calls by dose curve; tested in A549 cells; note: nearly all actives have a fitted effect of over 35% in size
VACV Venus inh – inhibitors of vaccinia virus (Venus reporter); hit rate 0.46% among 330,000; Vaccinia virus Venus reporter expression, fluorescence; Potency, µM (series often up to 36.5 µM), hits mostly inhibitors; calls by dose curve; tested in A549 cells; note: nearly all actives have a fitted effect of over 30% in size
HCV inh confirm – HCV inhibition, cherry-pick confirmation | hit rate 78% among 640 | shares compounds with HCV inhibitor | HCVcc-Cre infectious virus cell assay, luciferase, inhibition | Potency, µM (highest dose often 41.8 µM), usual class: inhibitors; note: nearly all actives have a fitted effect of over 80% in size
HCV cytotox – host cell cytotoxicity counter-screen for HCV inhibitors; AID 720576; hit rate 22% among 640; Potency, µM (doses to about 41.8 µM), usual class: inhibitors; HCV host cell line cytotoxicity counterscreen; shares compounds with HCV inhibitor;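 note: 44 h compound exposure; nearly all actives have a fitted effect of over 55% in size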
A number is an active result; . = inactive; ? = inconclusive; / = not tested or not shown. Unless noted, calls come from the whole dose curve; as a rule, active = well fitted curve in the direction sought with a large enough effect; inconclusive = small, poorly fitted or top-dose-only effect, or another doubt; inactive = no such curve, though single readings can be large; an effect the other way counts as inactive or inconclusive.

SMILES | MARV entry inh | HCV inhibitor | LASV entry inh | VACV mCherry inh | VACV Venus inh | HCV inh confirm | HCV cytotox
COc1ccc(Cl)cc1NC(=O)c1ccoc1C | . | 5.6µM | . | / | ? | 14µM | .
COC1C(O)C(C)OC(OC2CCC3(C)C(CCC4C3C(O)CC3(C)C(C5=CC(=O)OC5)CCC43O)C2)C1O (configuration not stated) | ? | 1.6µM | ? | 0.25µM | 0.35µM | 1.1µM | ?
CC(C)=CCC/C(C)=C/CNC(=O)C[C@H]1C[C@H](C(=O)N2CCCCC2)[C@@]2(C)c3[nH]c4cc(CCC(=O)N(C)C)ccc4c3CCN2C1=O | / | 7.9µM | / | . | ? | 25µM | ?
Cc1ccc(C(=O)CCNc2ccc(F)c(Cl)c2)o1 | . | 3.2µM | . | / | / | 2.8µM | .
Cc1cc2cc(C(c3nnnn3Cc3ccccc3)N3CCc4ccccc43)c(=O)[nH]c2cc1C (configuration not stated) | ? | ? | . | / | / | / | /
O=S(=O)(/C(=C\c1ccc(C(F)(F)F)cc1)c1nc2ccccc2[nH]1)c1ccccc1 | 4µM | 1.4µM | 3.5µM | ? | ? | 7.9µM | .
O=C(CNc1cc(S(=O)(=O)N2CCOCC2)ccc1NCC1CCCO1)Nc1cccc(F)c1 (configuration not stated) | ? | . | . | . | . | / | /
CN1CCN(S(=O)(=O)c2ccc(N(C)Cc3ccc(C(F)(F)F)cc3)c([N+](=O)[O-])c2)CC1 | 10µM | 3.2µM | ? | . | ? | 14µM | 28µM
CCCC(O)c1nc2ccccc2n1CCCOc1ccc(Cl)cc1 (configuration not stated) | . | / | . | . | . | / | /
Cc1ccc(C(=O)c2c3ccc([N+](=O)[O-])cc3[n+]([O-])n2CCCN)cc1 | / | 7.9µM | / | ? | 14µM | 7µM | .
CC(C)Sc1nc2c(c(=O)[nH]c(=O)n2C)n1Cc1ccccc1 | . | ? | . | . | . | . | .
Cc1cc(/C=C2/NC(=O)N(Cc3ccccc3F)C2=O)c(C)n1-c1ccccn1 | . | . | ? | ? | . | / | /
Cc1cccc(Cn2c(O)c(N=NC(=S)Nc3ccccc3F)c3ccccc32)c1 | ? | 4µM | . | / | / | 7.9µM | ?
COc1cccc(N(C(=O)CCl)C(C(=O)NCCc2ccccc2)c2cccs2)c1 (configuration not stated) | ? | 0.71µM | ? | ? | ? | 0.89µM | 0.5µM
O=C(Nc1ccc(F)cc1F)N1CCCN(c2ccc(C(F)(F)F)cn2)CC1 | ? | 5µM | . | ? | ? | 5.6µM | 7.9µM
Cc1cc(=O)n2c3ccccc3n(CC(O)CN3CCCC3)c2c1C#N (configuration not stated) | . | 2µM | ? | . | . | 13µM | .
CN1CCN(/N=C/c2ccc(Cl)c(Cl)c2)CC1 | ? | ? | ? | . | . | ? | .
COc1ccc(CCC(=O)NC2CCCN(Cc3ccc(Cl)cc3)C2)cc1OC (configuration not stated) | / | . | / | / | / | / | /
COc1cc(C)c(C(=O)Oc2cc(C)c(C(=O)O)c(O)c2)c(O)c1 | / | 0.79µM | / | . | . | . | .
COC(=O)c1cc(C)sc1NC(=O)C1CC(=O)NN1Cc1ccccc1 (configuration not stated) | . | . | . | / | / | / | /
O=C(Cn1cncn1)NCC1Cc2cc(-c3ccsc3)cc(Cl)c2O1 (configuration not stated) | / | / | / | . | . | / | /
O=C(NC1CC2CCCC(C1)N2C(=O)Nc1ccc(Cl)c(C(F)(F)F)c1)C1CC1 (configuration not stated) | . | . | . | / | / | / | /
CC1CC(C)C(=O)C(C(CC2CC(=O)NC(=O)C2)OC(=O)CC(=O)c2ccccc2)C1 (configuration not stated) | ? | 5µM | ? | 4µM | 1.8µM | 13µM | .
COc1cccc2c1C(=O)c1c(O)c3c(c(O)c1C2=O)C[C@@](O)(C(=O)CO)C[C@@H]3O[C@H]1C[C@H](N)[C@@H](O)[C@H](C)O1 | / | ? | / | . | . | / | /
COC(=O)C1=C(C(=O)OC)SC2(S1)C(C(=O)OC)=C(C(=O)OC)Sc1c2ssc1=O | ? | ? | 11µM | 7.1µM | 7.1µM | 10µM | 7.9µM
CCOc1ccc(S(=O)(=O)/N=C(/c2ccccc2)N(C)C)cc1 | / | . | / | / | / | / | /
COc1ccc(CN(C2CCCC2)S(=O)(=O)c2ccc(-n3cnnn3)cc2)cc1 | ? | ? | . | ? | . | / | /
O=c1c2c(-c3cccs3)csc2ncn1-c1ccc(Br)cc1 | ? | ? | . | / | . | / | /
CNC(=S)Nc1ccc(N2CCN(c3ccc(C(F)(F)F)cn3)CC2)nc1 | . | 2.5µM | . | . | ? | 5µM | ?
